Reference: PubChem BioAssay (NCATS)
Inconclusive results are not listed. Activity calls are given as the source filed them. Unless noted, calls come from the whole dose curve; as a rule, active = well fitted curve in the direction sought with a large enough effect; inconclusive = small, poorly fitted or top-dose-only effect, or another doubt; inactive = no such curve, though single readings can be large; an effect the other way counts as inactive or inconclusive.

Experiments:
[1] = qHTS profiling of the MIPE4 collection as inhibitors of Plasmodium falciparum (3D7) proliferation (AID 743344; call rule not given here;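 note: scaled between DMSO vehicle wells and 0.29 µM artemisinin as full inhibition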); details: P. falciparum 3D7 in erythrocytes, SYBR Green DNA fluorescence, 72 h; at 28.5 µM unless noted
Procedure, shortened: (§1)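 Parasite DNA was quantified by SYBR Green I fluorescence (ex 485, em 535 nm) after overnight lysis in saponin/Triton buffer at room temperature. Cultures at 0.3% parasitemia and 2.5% hematocrit were first exposed to compound for 72 h at 37 C; signals were normalised to artemisinin (0.29 uM) and vehicle wells.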

[2] = qHTS profiling of the MIPE4 collection as inhibitors of Plasmodium falciparum (DD2) proliferation (Rep 2) (AID 743346; call rule not given here); details: P. falciparum Dd2 in erythrocytes, SYBR Green DNA, 72 h; at 28.5 µM unless noted
Procedure, shortened: as §1

[3] = qHTS profiling of the MIPE4 collection as inhibitors of Plasmodium falciparum (HB3) proliferation (AID 743347; call rule not given here;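 note: plate controls were DMSO vehicle wells for no effect and artemisinin wells for full effect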); details: P. falciparum HB3 in erythrocytes, SYBR Green DNA, 72 h; at 28.5 µM unless noted
Procedure, shortened: as §1

[4] = High-throughput drug toxicity screening in the BPDCN cell line Gen2.2 (AID 1224824; call rule not given here;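 note: cells exposed to compounds for 48 h before reading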); details: Gen2.2 BPDCN cells; at 45.8 µM (top of the series) unless noted
Procedure, shortened: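 Seed 500 exponentially growing Gen2.2 cells/well; add compounds by pin tool; incubate 48 h, 37 °C, 5% CO2; add CellTiter-Glo, 15 min RT; read luminescence. % activity vs DMSO (100%) and bortezomib (0%).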

[5] = qHTS assay for measurement of the activity of small molecule inhibitors on Zika virus induced Caspase-3 activity in human iPSC derived neural progenitor cells (hNPCs) (AID 1224857); note: nearly all actives have a fitted effect of over 65% in size; note: potency is the fitted concentration of half-maximal effect
Procedure, shortened: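 After overnight (16–20 h) culture at 350 cells/well, hNPCs get compound, then ZIKV 2 FFU/cell one hour later. Six hours on, Caspase-Glo 3/7 is added and luminescence measured.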

[6] = qHTS assay for measurement of the activity of small molecule inhibitors on Zika virus induced Caspase-3 activity in human astrocytoma cells (AID 1224859); note: potency is the fitted concentration of half-maximal effect
Procedure, shortened: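 Inhibition of Zika-induced caspase-3/7 activity: SNB-19 cells, 1 h compound pretreatment, ZIKV 2 FFU/cell for 6 h at 37 C, Caspase-Glo luminescence read-out.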

[7] = qHTS Screen of the MIPE 4.0 Collection Against Ewings Sarcoma (TC71) (AID 1259253); note: nearly all actives have a fitted effect of over 40% in size; note: potency is the fitted concentration of half-maximal effect
Procedure, shortened: (§2)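 Compound titrations go onto adherent log-phase cells 4 h after seeding, incubate 48 h at 37C, then CellTiter-Glo luminescence reports viability relative to DMSO and cell-free controls.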

[8] = qHTS Screen of the MIPE 4.0 Collection Against Ewings Sarcoma (EW8) (AID 1259255); note: nearly all actives have a fitted effect of over 35% in size; note: potency is the fitted concentration of half-maximal effect;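 for viability: 100% = DMSO-treated cells and 0% = medium-only wells without cells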
Procedure, shortened: as §2

[9] = qHTS Screen of the MIPE 4.0 Collection Against Ewings Sarcoma (TC32) (AID 1259256); note: nearly all actives have a fitted effect of over 45% in size; note: potency is the fitted concentration of half-maximal effect
Procedure, shortened: as §2

[10] = qHTS profiling of the MIPE4 collection as inhibitors of Plasmodium falciparum (DD2) proliferation (AID 743345; call rule not given here); details: P. falciparum Dd2 in erythrocytes, SYBR Green DNA, 72 h; at 28.5 µM unless noted
Procedure, shortened: as §1

[11] = qHTS Screen of the MIPE 4.0 Collection Against Ewings Sarcoma (RDES) (AID 1259252); note: nearly all actives have a fitted effect of over 35% in size; note: potency is the fitted concentration of half-maximal effect
Procedure, shortened: as §2

[12] = High-throughput drug toxicity screening in the BPDCN cell line Cal-1 (AID 1224825); details: Cal-1 BPDCN cell viability, qHTS; at 45.8 µM (top of the series) unless noted
Procedure, shortened: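 Viability of the BPDCN line Cal-1 is measured as ATP-based luminescence (CellTiter-Glo) following 48 h incubation with compounds. Percent activity uses DMSO-treated wells as 100% and 9.2 uM bortezomib as 0%.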

[13] = qHTS assay to identify small molecule inhibitors of chordoma cells - UCH-1 (AID 1259355); note: % is set by controls: 0 for no effect and ±100 for the full control effect; nearly all actives have a fitted effect of over 55% in size
Procedure, shortened: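 A 48hr growth-inhibition format: each drug tested at 15 concentrations together with added auranofin, camptothecin, doxorubicin, rubitecan and topotecan, with cell viability quantified as CellTiter-Glo luminescence.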

[14] = qHTS assay to identify small molecule inhibitors of chordoma cells - UCH-2 (AID 1259356); note: % is set by controls: 0 for no effect and ±100 for the full control effect
[15] = qHTS profiling for inhibitors of Plasmodium falciparum (3D7) proliferation (AID 743322; call rule not given here;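 note: infected erythrocytes exposed to compound for 72 h before lysis; 100% = DMSO vehicle wells and 0% = 0.29 µM artemisinin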); details: P. falciparum 3D7 proliferation; at 28.7 µM (top of the series)
Procedure, shortened: as §1

[16] = qHTS profiling for inhibitors of Plasmodium falciparum (DD2) proliferation (AID 743323; call rule not given here); details: lower = more inhibition; at 28.7 µM (top of the series)
Procedure, shortened: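 Parasite DNA quantified by SYBR Green fluorescence (ex 485, em 535 nm) after saponin/Triton lysis and overnight dark incubation. Cultures: 0.3% parasitemia, 2.5% hematocrit, 72 h, 37 C; data scaled between DMSO and 0.29 uM artemisinin.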

[17] = qHTS profiling for inhibitors of Plasmodium falciparum (HB3) proliferation (AID 743324); details: Plasmodium falciparum HB3 blood-stage proliferation; at 28.7 µM (top of the series);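 note: 100% = DMSO vehicle wells and 0% = artemisinin-treated control wells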
Procedure, shortened: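 SYBR Green fluorescence (485 ex/535 em) of lysed cultures, incubated overnight at room temperature in the dark, quantifies parasite DNA. Infected erythrocytes at 0.3% parasitemia and 2.5% hematocrit were exposed 72 h; values normalized to DMSO and 0.29 uM artemisinin controls.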

[18] = Identifying Small Molecule Inhibitors of Pancreatic Cancer Stem Cells (A2780, Spheroid) (AID 1259357); details: Potency: A2780 spheroid viability;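 note: spheroids pre-formed over 14 days in stem cell medium on hydrogel; potency is the fitted concentration of half-maximal effect; compound exposure lasted 48 h before the ATP luminescence read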
Procedure, shortened: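 Spheroids grown 14 days in stem cell media on hydrogel-coated nonadherent plates; 2D lines seeded directly. Compounds added after 4 h attachment, 48 h at 37C, 5% CO2; CellTiter-Glo luminescence normalized to DMSO (no inhibition) and no-cell wells (full inhibition).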

[19] = Identifying Small Molecule Inhibitors of Pancreatic Cancer Stem Cells (SN12C, Adherent) (AID 1259358);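 note: potency is the fitted concentration of half-maximal effect; cell survival measured after 48 h of compound exposure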
Procedure, shortened: (§3)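 Viability is scored by CellTiter-Glo luminescence 48 h after dosing, expressed as percent activity against vehicle and no-cell references. Spheroid formats rely on cells cultured 14 days in stem cell media beforehand.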

[20] = Identifying Small Molecule Inhibitors of Pancreatic Cancer Stem Cells (Panc1, Spheroid) (AID 1259359);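 note: potency is the fitted concentration of half-maximal effect; compound exposure lasted 48 h before reading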
Procedure, shortened: as §3

Row | Compound | parasite growth, % of DMSO control [1] | parasite growth, % of control (lower = inhibition) [2] | growth, % of control [3] | cell viability, % of control (lower = more cytotoxic) [4] | Potency [5] | Potency [6] | Potency [7] | Potency [8] | Potency [9] | parasite growth remaining, % of DMSO control (lower = more inhibition) [10] | Potency [11] | viability (% of control) [12] | Potency [13] | outcome [14] | remaining parasite growth % (stronger effect = lower value) [15] | activity, percent of control [16] | remaining proliferation (% of control), lower = more inhibition [17] | Potency [18] | Potency [19] | Potency [20]
1 | O=c1c2ccccc2nc2n1CCc1c-2[nH]c2ccccc12 | 85.9% | 167% | 85.6% | 35% | 13.2 µM (active) | 7.94 µM (active) | inactive | inactive | inactive | – | – | – | – | – | – | – | – | – | – | –
2 | CNC(=O)c1ccc(-c2cnc3ncc(Cc4ccc5ncccc5c4)n3n2)cc1F | 19.3% | 37.1% | 10.4% | 48.9% | inactive | inactive | inactive | inactive | inactive | 41.8% | inactive | – | – | – | – | – | – | – | – | –
3 | CC(C)(O)c1cc2nc(-c3cnc(N)nc3)nc(N3CCOCC3)c2s1 | 10.6% | 10% | 2.52% | 33.5% | inactive | inactive | 0.132 µM (active) | 0.148 µM (active) | 0.0662 µM (active) | – | 0.059 µM (active) | – | – | – | – | – | – | – | – | –
4 | COc1cc(C(=O)NS(=O)(=O)c2ccccc2C)ccc1Cc1cn(C)c2ccc(NC(=O)OC3CCCC3)cc12 | 5.96% | 16.7% | 7.01% | – | inactive | inactive | 23.5 µM (active) | 16.6 µM (active) | 18.7 µM (active) | 7.78% | 23.5 µM (active) | 4.45% | inactive | inactive | – | – | – | – | – | –
5 | C=CC(=O)Nc1cc2c(Nc3ccc(F)c(Cl)c3)ncnc2cc1C#CC(C)(C)N1CCN(C)CC1 | 9.4% | 18% | 4.67% | 6.93% | inactive | inactive | 2.64 µM (active) | 2.35 µM (active) | 1.32 µM (active) | 8.69% | – | – | – | – | -1.21% | -0.164% | -0.161% | 16.6 µM (active) | 13.2 µM (active) | 5.26 µM (active)
6 | Cc1cc(Nc2nc(N[C@@H](C)c3ccc(F)cc3)c(C#N)cc2F)n[nH]1 | 7.05% | 9.75% | 6.34% | 218% | – | inactive | 13.2 µM (active) | 1.05 µM (active) | 1.32 µM (active) | 7.99% | 1.66 µM (active) | – | – | – | – | – | – | – | – | –
7 | COc1ccc(C=Cc2cc(OC)c(OC)c(OC)c2)cc1O | 36% | 44% | 22.3% | 10.8% | inactive | inactive | inactive | inactive | inactive | 21.1% | inactive | – | – | – | 92% | 104% | 84.7% | – | 0.0026 µM (active) | –
